This note sets out measurements from PubChem BioAssay (NCATS).

Results filed as inconclusive are left out. Activity calls are given as the source filed them. Unless noted, calls come from the whole dose curve; as a rule, active = well fitted curve in the direction sought with a large enough effect; inconclusive = small, poorly fitted or top-dose-only effect, or another doubt; inactive = no such curve, though single readings can be large; an effect the other way counts as inactive or inconclusive.

Assay [1] in a line: HPAF-II Cancer Cell Toxicity qHTS against the NCATS CANVASS Library (AID 1347346). Note: % is set by controls: 0 for no effect and ±100 for the full control effect; nearly all actives have a fitted effect of over 55% in size. The settings on record: HPAF-II viability, CellTiter-Glo ATP luminescence, 72 h; series mostly up to 38.3 µM. An outline of the steps: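 HPAF-II cells were seeded at 1000 cells/well, allowed to settle for 4 h at 37 degrees C, then exposed to compounds in an 11-point series for 72 h. Viability was read by CellTiter-Glo luminescence.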
For orientation: Quantitative high-throughput screening tests each substance at several concentrations.

Assay [2] can be described thus: HPAF-II 24hr Apoptosis Induction qHTS against the NCATS CANVASS Library (AID 1347356). Note: 0% is about no effect. The settings on record: HPAF-II caspase-3/7 Caspase-Glo luminescence; series mostly up to 46.1 µM. The method, boiled down:
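HPAF-II cells (500/well) in DMEM + 10% FBS were treated with an 11-point compound series for 24 hours at 37 degrees C. Caspase-3/7 activity was then read by Caspase-Glo DEVD luminescence after 15 min.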

Assay [3] can be described thus: HEK293 18hr Apoptosis Induction qHTS against the NCATS CANVASS Library (AID 1347357). Note: 0% is about no effect. The settings on record: HEK293 caspase-3/7 Caspase-Glo luminescence; series mostly up to 46.1 µM. An outline of the steps: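 Cells seeded at 500/well in DMEM + 10% FBS. Compounds pinned, 11 concentrations. 18 h, 37 degrees C/5% CO2. Caspase-Glo 3/7 added, 15 min RT dark, luminescence read.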

Assay [4] in a line: HPAF-II 12hr Apoptosis Induction qHTS against the NCATS CANVASS Library (AID 1347358). Note: 0% is about no effect. The settings on record: HPAF-II caspase-3/7 Caspase-Glo luminescence; series mostly up to 46.1 µM. The method, boiled down:
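HPAF-II cells (500/well, DMEM + 10% FBS) were exposed to compounds for 12 hours at 37 degrees C. Caspase-3/7 activity was then read by Caspase-Glo 3/7 luminescence after 15 min at room temperature.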

Assay [5] is described as follows: HPAF-II 18hr Apoptosis Induction qHTS against the NCATS CANVASS Library (AID 1347360). Note: 0% is about no effect. The settings on record: HPAF-II caspase-3/7 luminescence; series mostly up to 46.1 µM. The method, boiled down: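 Seed HPAF-II cells at 500/well in DMEM + 10% FBS, pin-transfer compounds, incubate 18 hours at 37 degrees C/5% CO2, add Caspase-Glo 3/7 reagent, wait 15 min, read luminescence.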

Assay [6] is described as follows: HEK293 12hr Apoptosis Induction qHTS against the NCATS CANVASS Library (AID 1347361). Note: 0% is about no effect. The settings on record: HEK293 caspase-3/7 Caspase-Glo luminescence; series mostly up to 46.1 µM. The method, boiled down:
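Cells are seeded, dosed with an 11-point compound series and incubated 12 hours. Caspase-3/7 activity is detected by luminescent DEVD-substrate reagent after 15 minutes at room temperature.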

In assay [7] the test system is NAD(P)H diaphorase (Clostridium kluyveri). In words: Diaphorse counterscreen qHTS: Assay Interference Panel against the NCATS CANVASS Library (AID 1347362). Note: 0% is about no effect. The settings on record: Diaphorase enzyme, resazurin to resorufin fluorescence; series mostly up to 57.5 µM. The method, boiled down: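 Counterscreen for coupling-enzyme interference: resorufin fluorescence from resazurin/NADH turnover, read after 5 min at room temperature. Compounds were tested over an 11-point series after 15 min dark preincubation with diaphorase in PBS-Tween.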
(The purpose of a counterscreen is to sort out artefacts and off-target activity.)

Assay [8] deals with Luciferin 4-monooxygenase (Photinus pyralis) (UniProt P08659). Nature of the assay: Firefly luciferase counterscreen qHTS: Assay Interference Panel against the NCATS CANVASS Library (AID 1347363). Note: 0% is about no effect. The settings on record: purified firefly luciferase, luminescence inhibition, 5 min; series mostly up to 57.5 µM. An outline of the steps:
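Luminescence inhibition readout: compounds (11-point qHTS) sat 15 min at room temperature with substrate mix (0.013 mM luciferin and ATP), then firefly luciferase was added and signal read 5 min later.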

A short description of assay [9]: MCF7 Cancer Cell Toxicity qHTS against the NCATS CANVASS Library (AID 1347369). The settings on record: MCF7 viability, ATP luminescence (CellTiter-Glo), 72 h; series mostly up to 46 µM. The method, boiled down: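 Cells seeded at 500/well, then compound pinned. Plates incubated 72 hr at 37C, 5% CO2. CellTiterGlo added; luminescence read.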
Assay [10] is described as follows: qHTS for ATAD5 Antagonist screened against the NCATS CANVASS Library (AID 1347370).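 Note: HEK293T cells carrying an ATAD5 luciferase reporter co-treated with 10 µM 5-fluorouridine; % is set by controls: 0 for no effect and ±100 for the full control effect; nearly all actives have a fitted effect of over 65% in size.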 The settings on record: HEK293T-ATAD5-luc, 5-FUrd stimulated, luminescence, 16 h; series mostly up to 46.1 µM. The method, boiled down:
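HEK293T cells with a stably integrated ATAD5-controlled luciferase reporter were exposed to compounds (11-pt) alongside 10 uM 5-fluorouridine as ATAD5 stabilizer for 16hr at 37C. Viability was read by CellTiter-Fluor fluorescence, then ATAD5 by luminescence.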

The nature of assay [11]: J3T Cancer Cell Toxicity qHTS against the NCATS CANVASS Library (AID 1347371).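 Note: J3T is a canine glioma cancer cell line seeded at 500 cells per well; % is set by controls: 0 for no effect and ±100 for the full control effect.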 The settings on record: J3T dog glioma viability, ATP luminescence, 72 h; series mostly up to 46.1 µM. The method, boiled down:
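J3T dog glioma cells (500 cells/well) were exposed to compounds in an 11-point series for 72 hr at 37C, 5% CO2. Cytotoxicity was read as ATP content by CellTiterGlo luminescence.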

Assay [12] concerns the target Nuclear receptor subfamily 1 group I member 3 (Homo sapiens) (UniProt Q14994). In words: qHTS for Constitutive Androstane Receptor (CAR) Antagonist screened against the NCATS CANVASS Library (AID 1347372).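 Note: cells stimulated with 50 nM CITCO agonist so inhibition reflects antagonism; % is set by controls: 0 for no effect and ±100 for the full control effect.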 The settings on record: HepG2-hCAR-CYP2B6 luciferase, CITCO-stimulated antagonist mode; series mostly up to 46.1 µM. The method, boiled down: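 HepG2-CYP2B6-hCAR double-stable cells plated, 4hr attach; cpd pin-transferred; CITCO 50 nM final; 24hr 37C/5% CO2; CellTiter-Fluor 1hr (fluorescence), then ONE-Glo luminescence.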

The target is the same in assay [13]. In words: qHTS for Constitutive Androstane Receptor (CAR) Agonist screened against the NCATS CANVASS Library (AID 1347373).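 Note: every well also contained 1.5 µM PK11195 alongside the test compound; 0% is about no effect.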 The settings on record: HepG2-hCAR-CYP2B6 luciferase reporter, ONE-Glo luminescence; series mostly up to 46.1 µM. An outline of the steps:
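HepG2 cells stably expressing hCAR and a CYP2B6-2.2kb luciferase reporter were treated for 24hr at 37C with compounds (11-point qHTS) in the presence of 1.5uM PK11195. Reporter activation was read by ONE-Glo luminescence.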

A short description of assay [14]: qHTS for Hypoxia signaling pathway (HIF-1) agonists against the NCATS CANVASS Library (AID 1347375). Note: 0% is about no effect. The settings on record: HRE-bla ME-180 cells, HIF-1 beta-lactamase reporter, 17 h; series mostly up to 38.3 µM. The method, boiled down: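 HRE-bla ME-180 cells (beta-lactamase reporter under hypoxia responsive element) in 0.5% dialyzed FBS medium, 5 h at 37C, then compound 17 h, 11-point qHTS series. CCF4-AM FRET substrate 2 h RT; 460/530 nm emission read.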

A short description of assay [15]: 10-beta competent E. coli microbial cell viability qHTS against the NCATS CANVASS Library (AID 1347376). Note: 0% is about no effect. The settings on record: E. coli 10-beta viability, BacTiter-Glo ATP luminescence, overnight; series mostly up to 46.1 µM. The method, boiled down: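 10-beta competent E. coli (0.9 OD culture diluted to 0.2 OD) exposed to compounds in an 11-point qHTS series, incubated overnight at 37C, 5% CO2. Viability read as ATP by BacTiter-Glo luminescence after 20 min at room temperature.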

The nature of assay [16]: Cytotoxicity qHTS for assessment of Hepg2 cells membrane integrity screened against the NCATS CANVASS Library (AID 1347387). The settings on record: HepG2 LDH release (CytoTox-ONE) fluorescence, 5 h; series mostly up to 46.1 µM. The method, boiled down:
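HepG2 cells (2000/well) attached overnight at 37C, then received compounds in an 11-point series at 0.59 nM - 46 uM final for 5 hr. LDH release was detected fluorometrically (ex 560/em 590 nm) with CytoTox-ONE reagent after 10 min at room temperature.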

The nature of assay [17]: qHTS for Activators of p53 Stress Response Pathway screened against the NCATS CANVASS Library (AID 1347388). Note: 0% is about no effect. The settings on record: p53RE-bla HCT-116, beta-lactamase reporter, 16 h; series mostly up to 46.1 µM. The method, boiled down: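 Beta-lactamase reporter driven by p53 response elements in HCT-116 cells, read as the 460 nm/530 nm emission ratio after CCF4 loading, following 16 h of exposure to an 11-point series. Cell viability was measured in the same wells by CellTiter-Glo luminescence.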

Assay [18] is described as follows: qHTS for activators of dead-cell proteases activity screened against the NCATS CANVASS Library (AID 1347392).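 Note: luminescence from protease leaking out of membrane-damaged cells cleaving impermeant substrate; 0% is about no effect; rising signal means more cytotoxicity.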 The settings on record: HepG2 cytotoxicity, dead-cell protease luminescence, 5 h; series mostly up to 46.1 µM. The method, boiled down: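 Compounds are pin-transferred onto attached HepG2 cells, giving 11 final concentrations. After 5 h at 37C, AAF-aminoluciferin reagent is added and luminescence is recorded at room temperature.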

Assay [19] is described as follows: Viability qHTS for inhibitors of the SERCaMP assay screened against the NCATS CANVASS Library (AID 1347400). Note: % is set by controls: 0 for no effect and ±100 for the full control effect; nearly all actives have a fitted effect of over 70% in size. The settings on record: SH-SY5Y SERCaMP cells viability, CellTiter-Glo, 48 h; series mostly up to 92.2 µM. An outline of the steps: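 SH-SY5Y-GLuc SERCaMP MJH297-derived cells (1000 cells/well) were pre-incubated 4 h at 37C, then exposed to compounds for 48 h. Viability was read as CellTiter-Glo luminescence; bortezomib served as positive control.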

A short description of assay [20]: qHTS drug screen for cell cycle checkpoint inhibitors in PARPi-resistant BRCA-mutant ovarian cancer cell lines. (AID 1963452; calls by dose curve; note: potency is the fitted concentration of half-maximal effect). The settings on record: PEO1/OlaR viability, CellTiter-Glo luminescence, 96 h; for Z-AUC: stronger effect = lower value. An outline of the steps:
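PEO1, PEO4 and PEO1/OlaR ovarian cancer cells, 600 per well, exposed 96 h at 37C to a dilution series. Viability read by CellTiter-Glo luminescence, normalized to DMSO and empty wells; activity summarized as Z-AUC.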

The mark [21] stands for this setting: measured here: PEO1 parental Z-AUC.

Sequence of Nuclear receptor subfamily 1 group I member 3 (Homo sapiens) (Q14994 whole entry, looked up): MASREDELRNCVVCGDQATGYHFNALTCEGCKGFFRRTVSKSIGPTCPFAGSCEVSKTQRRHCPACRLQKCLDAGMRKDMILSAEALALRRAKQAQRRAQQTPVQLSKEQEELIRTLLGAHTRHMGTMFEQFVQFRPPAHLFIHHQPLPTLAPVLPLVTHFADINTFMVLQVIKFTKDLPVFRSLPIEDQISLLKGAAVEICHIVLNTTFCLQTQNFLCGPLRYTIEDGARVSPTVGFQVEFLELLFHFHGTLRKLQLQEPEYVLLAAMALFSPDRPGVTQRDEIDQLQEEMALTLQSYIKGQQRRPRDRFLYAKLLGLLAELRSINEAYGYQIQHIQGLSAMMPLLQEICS
Sequence of Luciferin 4-monooxygenase (Photinus pyralis) (P08659 whole entry, looked up): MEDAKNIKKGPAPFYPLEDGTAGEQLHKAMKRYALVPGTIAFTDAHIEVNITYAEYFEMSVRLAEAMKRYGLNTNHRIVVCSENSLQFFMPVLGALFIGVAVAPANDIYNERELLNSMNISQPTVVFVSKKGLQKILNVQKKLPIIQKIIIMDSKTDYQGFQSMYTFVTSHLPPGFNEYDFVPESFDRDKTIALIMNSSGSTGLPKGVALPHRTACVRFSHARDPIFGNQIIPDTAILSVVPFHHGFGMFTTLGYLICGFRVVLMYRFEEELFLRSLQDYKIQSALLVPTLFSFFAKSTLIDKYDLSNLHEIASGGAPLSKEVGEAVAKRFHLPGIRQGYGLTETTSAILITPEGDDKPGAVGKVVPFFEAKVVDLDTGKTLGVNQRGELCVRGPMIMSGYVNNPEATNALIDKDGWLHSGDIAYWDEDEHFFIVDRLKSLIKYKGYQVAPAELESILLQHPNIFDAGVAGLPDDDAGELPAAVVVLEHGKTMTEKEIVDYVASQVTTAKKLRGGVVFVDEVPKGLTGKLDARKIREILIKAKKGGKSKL

Regarding `C[C@@]1(CCC(=O)Nc2c(O)ccc(C(=O)O)c2O)C(=O)C=C[C@]23C[C@H]4C[C@H](O[C@@]4(C)C2)C31` (some centres undefined), the Potency result in assay [1], in [3], in [4], in [5], in assay [7] and in assay [8] was “inactive” each time. The Potency entry in [9], in [10], in [11], in [12], in assay [13] and in assay [17] was “inactive” each time. For the same compound, the Potency result in assay [18] and in [19] was “inactive” in each case. In addition, the call in assay [2], in assay [6], in [14], in [15] and in [16] was inactive.

Consider `CS[C@H]1SC[C@@H]2C(=O)N(C)[C@H](C(C)C)C(=O)OC[C@H](NC(=O)c3cnc4ccccc4n3)C(=O)N[C@H](C)C(=O)N(C)[C@H]1C(=O)N(C)[C@H](C(C)C)C(=O)OC[C@H](NC(=O)c1cnc3ccccc3n1)C(=O)N[C@H](C)C(=O)N2C`, for which the Potency in [20] is 8.7 nM (active).

For the compound `C[C@@H]1CC(=O)Nc2cccc(-c3cnn(C(C)(C)C)c3)c2N1`, the Z-AUC in [20] is -0.505 (inactive); in assay [20] (setting [21]) it was -0.577; in assay [20] (measured here: PEO4 Z-AUC) it was -0.924.

As to `NC(=O)/C(=C/n1cnc(-c2cc(C(F)(F)F)cc(C(F)(F)F)c2)n1)c1cncnc1`, the Z-AUC in assay [20] is -0.773 (inactive); in assay [20] (setting [21]), -2.06; in assay [20] (measured here: PEO4 Z-AUC) it was -1.68.

Consider `CCC[C@H](NC(=O)/C(C#N)=C/c1cccc(Br)n1)c1ccccc1`, for which the Z-AUC in assay [20] is 0.211 (inactive); in assay [20] (setting [21]) it was 0.0929; in assay [20] (measured here: PEO4 Z-AUC) it was 0.0816.
